# In the supplement of paper PMC9135407:
# Several values for one entry are separate records, joined by “and”; a condition that tells them apart may be missing. Equal values may be shown once. Where a name gives a salt, the structure may show the parent alone. About 620 (11%) of roughly 5,800 compounds showed activity. This excerpt belongs to a sample that is enriched for actives. A number with no mark means an inactive call.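 How the source made its calls: active = score above a cut-off or among the top three wells of a plate; in these data no inactive exceeds 0.85.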
# Test system: primary human hepatic stellate cells (donor 1)
# Assay: scaled lipid accumulation score (0 = DMSO-like, 1 = nortriptyline-like); higher = stronger HSC inactivation (lipid re-accumulation), active = hit call of the paper
# Details: 48 h
# [1] = library stock concentration: 3.33 mM
# [2] = library stock concentration: 10 mM
# [3] = library stock concentration: 80 uM
# [4] = library stock concentration: 400 uM
# [5] = library stock concentration: 2 mM
# [6] = library stock concentration: 1 mM
smiles,measurement,setting,value
"C/C=C1\NC(=O)[C@H]2CSSCC/C=C/[C@H](CC(=O)N[C@H](C(C)C)C(=O)N2)OC(=O)[C@H](C(C)C)NC1=O [Romidepsin (FK228, Depsipeptide)]",scaled lipid accumulation score,[1],0.521
same,scaled lipid accumulation score,[2],0.472
C=CC(=O)N1CCc2ccc(-n3c(=O)ccc4cnc5ccc(-c6cnn(C)c6)cc5c43)cc21,scaled lipid accumulation score,[2],1.19 (active)
C=CC(=O)Nc1cc(-n2c(=O)ccc3cnc4ccc(-c5cn[nH]c5)cc4c32)ccc1C,scaled lipid accumulation score,[3],≤ 0
same,scaled lipid accumulation score,[4],≤ 0
same,scaled lipid accumulation score,[5],0.082
same,scaled lipid accumulation score,[2],0.662
C=CC(=O)Nc1cc(-n2c(=O)ccc3cnc4ccc(-c5ccc(NS(C)(=O)=O)cc5)cc4c32)ccc1C,scaled lipid accumulation score,[3],≤ -0.001
same,scaled lipid accumulation score,[4],≤ -0.001
same,scaled lipid accumulation score,[5],0.003
same,scaled lipid accumulation score,[2],0.06
CCCCC(CC)CN=C(N)N=C(N)NCCCCCCNC(N)=NC(N)=NCC(CC)CCCC (stereo not given) [Alexidine hydrochloride],scaled lipid accumulation score,[2],≤ -0.027
CCCCCC1OC(O)CC1SC[C@H](NC(C)=O)C(=O)O (stereo not given in full) [4-hydroxy Nonenal Mercapturic Acid],scaled lipid accumulation score,[6],≤ 0
Nc1c(CC(=O)O)cccc1C(=O)c1ccccc1 [Amfenac Sodium Monohydrate],scaled lipid accumulation score,[1],≤ 0
same,scaled lipid accumulation score,[2],0.019
NC1(Cc2ccc(Cl)cc2)CCN(c2ncnc3[nH]ccc23)CC1 [listing 1 of 2 here],scaled lipid accumulation score,[1],0.47
NC1(C(=O)N[C@@H](CCO)c2ccc(Cl)cc2)CCN(c2ncnc3[nH]ccc23)CC1,scaled lipid accumulation score,[3],0.053
same,scaled lipid accumulation score,[4],0.049
same,scaled lipid accumulation score,[5],0.038
same,scaled lipid accumulation score,[1],≤ -0.009
same,scaled lipid accumulation score,[2],≤ 0 and 0.178
NC1(Cc2ccc(Cl)cc2)CCN(c2ncnc3[nH]ccc23)CC1 [listing 2 of 2 here],scaled lipid accumulation score,[2],1.09 (active)
"OCCNCCCOc1cccc(Cl)c1Cl [2,3-DCPE (hydrochloride)]",scaled lipid accumulation score,[6],0.049
O=C(c1cccs1)c1ccc(OCCCO)c(Cl)c1Cl [homo-Tienilic Alcohol],scaled lipid accumulation score,[6],0.02
"Cl.OCCNCCCOc1cccc(Cl)c1Cl [2,3-DCPE hydrochloride]",scaled lipid accumulation score,[2],1.14 (active)
O=Cc1cccc2[nH]ccc12 [4-formyl Indole],scaled lipid accumulation score,[6],≤ 0
CC(C)(C)Cn1c(N)nc2ccc(-c3[nH]c(C(C)(C)C)nc3-c3ccc(F)cc3)nc21 [Ralimetinib],scaled lipid accumulation score,[3],0.033
same,scaled lipid accumulation score,[4],0.086
same,scaled lipid accumulation score,[5],0.076
same,scaled lipid accumulation score,[2],0.481
CC(C)(C)Cn1c(N)nc2ccc(-c3[nH]c(C(C)(C)C)nc3-c3ccc(F)cc3)nc21,scaled lipid accumulation score,[1],0.034
same,scaled lipid accumulation score,[2],0.268
O=C(O)CCC/C=C\C[C@H]1[C@@H](O)CC(=O)[C@@H]1/C=C/[C@@H](O)COc1cccc(C(F)(F)F)c1 [11-keto Fluprostenol],scaled lipid accumulation score,[6],≤ 0
CN(C)C/C=C(/c1ccc(Br)cc1)c1cccnc1 [Zimelidine dihydrochloride monohydrate],scaled lipid accumulation score,,0.454
CN(C)C/C=C(/c1ccc(Br)cc1)c1cccnc1 [Zimelidine dihydrochloride],scaled lipid accumulation score,library stock concentration: 5.1 mM,0.434
same,scaled lipid accumulation score,[2],0.178
CN(C)C/C=C(/c1ccc(Br)cc1)c1cccnc1.Cl.Cl [Zimelidine dihydrochloride],scaled lipid accumulation score,[2],0.893 (active)
CCN(CC)C(=O)c1cccnc1,scaled lipid accumulation score,[2],0.073
CC(=O)OCOC(c1ccc2ccccc2c1)P(=O)(OCOC(C)=O)OCOC(C)=O (stereo not given),scaled lipid accumulation score,library stock concentration: 11 mM,0.031
CS(=O)(=O)Nc1ccc([N+](=O)[O-])cc1Oc1ccccc1 [Nimesulide],scaled lipid accumulation score,,0.061
same,scaled lipid accumulation score,[6],≤ 0
same,scaled lipid accumulation score,[1],≤ 0
same,scaled lipid accumulation score,library stock concentration: 16.2 mM,0.012
CC(=O)OCOC(c1cc([N+](=O)[O-])ccc1Oc1ccc(Br)cc1)P(=O)(OCOC(C)=O)OCOC(C)=O (stereo not given),scaled lipid accumulation score,library stock concentration: 8.1 mM,0.887 (active)
Cn1cc(C(F)(F)F)nc1-c1ccc(OCC(O)CNCCOc2ccc(O)c(C(N)=O)c2)cc1 (stereo not given),scaled lipid accumulation score,[2],0.731
COc1cc2ncnc(Sc3nnc(C)s3)c2cc1OC,scaled lipid accumulation score,[2],0.919 (active)
COc1cc2ncnc(Nc3cc(Br)c(O)c(Br)c3)c2cc1OC,scaled lipid accumulation score,[3],≤ 0
same,scaled lipid accumulation score,[4],≤ 0
same,scaled lipid accumulation score,[5],≤ 0
same,scaled lipid accumulation score,[2],0.04
